Results from PubChem BioAssay (EPA / NIEHS).
The source holds several records for some structures; these can differ, active in one and inactive in another. The source made the active and inactive calls. Rule for the calls: active = hit-call score of the fitted dose curve at least 0.9, where 1 is the maximum; inactive = score below 0.9.

experiment: CCTE_Deisenroth_5AR_NBTE_donor: CCTE's 5alpha-reductase NanoBRET Target Engagement Assay […], Deisenroth Lab (AID 2284319); settings: actives raise or lower the signal
Procedure: CCTE_Deisenroth_5AR NBTE (5alpha-reductase NanoBRET Target Engagement Assay) is a cell-based, single-readout assay that uses HEK293T, a human kidney cell line, with measurements taken at 5 hours after chemical dosing in a 384 well plate. This assay includes a primary and secondary screen as well as an autofluorscence screen.CCTE_Deisenroth_5AR NBTE_donor is one of four assay components measured from the CCTE_Deisenroth_5AR NBTE assay. It is designed to make measurements of donor luminescence, as detected by bioluminescence intensity emission signals using spectrometry technology.Data from the assay component CCTE_Deisenroth_5AR NBTE_donor was analyzed into 1 assay endpoint. This assay endpoint, CCTE_Deisenroth_5AR NBTE_donor, was analyzed with bidirectional fitting relative to DMSO as the negative control and baseline of activity. Using a type of inducible reporter, gain or loss-of-signal activity can be used to understand changes in the donor luminescence as related to 5alpha-reductase catalytic function. Furthermore, this assay endpoint can be referred to as a secondary readout, because this assay has produced multiple assay endpoints where this one serves an artifact detection function.
For transient expression of the SRD5A2-NanoLuc fusion protein, HEK293T cells are reverse transfected with pNLF1-C-SRD5A2 expression vector and incubated for 20 hours to facilitate fusion protein expression. For assay setup, 384-well non-binding surface (NBS) microplates are pre-dispensed with test chemical across an 8-point concentration series (10 nM - 29.9 uM) with two technical replicates per run. Cell suspensions are dispensed into the microplates and incubated with test chemical for a duration of three hours. Following pre-incubation with test chemical, the testosterone tracer is dispensed into each well and incubated an additional two hours. The total incubation period with test chemical is five hours, with testosterone tracer added the final two hours to reach target engagement equilibrium. For the NanoBRET endpoint measurements, a solution of Nano-Glo substrate and extracellular NanoLuc inhibitor solution is added to each test well and immediately scanned on a plate reader configured with multichromatic emission settings for donor luminescence ([…]) and acceptor fluorescence ([…]). DMSO solvent controls are included as baseline control. Plate-matched samples are run with mock tracer conditions or testosterone tracer to discriminate any potential non-specific substrate interference.

AC50, active:
CN(C[C@@H](CC[N+]12CCC(C3CCCCC3)(CC1)CC2)c1ccc(Cl)c(Cl)c1)C(=O)c1cc(C(F)(F)F)cc(C(F)(F)F)c1 19.7 µM
CN(C)c1ccc(C(=C2C=CC(=[N+](C)C)C=C2)c2ccc(N(C)C)cc2)cc1 12.6 µM
CCCCCCCCOC(=O)c1cc(O)c(O)c(O)c1 74.7 µM
O=c1[nH]sc2ccccc12 81.2 µM
CCN(CC)C(=O)c1cc(S(=O)(=O)Cc2ccccc2)c(N2CCC(c3ccccc3)CC2)cc1N(CC)CCN(C)C 10 µM
O=C(O)Cc1cc(I)c(Oc2ccc(O)c(I)c2)c(I)c1 28.2 µM
CO[C@H]1/C=C/O[C@@]2(C)Oc3c(C)c(O)c4c(O)c(c(/C=N/N5CCN(C)CC5)c(O)c4c3C2=O)NC(=O)/C(C)=C\C=C\[C@H](C)[C@H](O)[C@@H](C)[C@@H](O)[C@@H](C)[C@H](OC(C)=O)[C@@H]1C 50 µM

outcome, inactive:
NCc1cccc(C2CCN(C(=O)c3ccc(C#Cc4ccccc4F)o3)CC2)c1
O=c1c(-c2ccc(O)cc2)coc2cc(O)cc(O)c12
CN1C(=O)CC[C@H]1c1cccnc1
CCN(CC)C(=O)c1cc(S(=O)(=O)Cc2ccccc2)c(N2CCC(c3ccccc3)CC2)cc1N(CC)CCN(C)C
COc1cc(C(=O)NC2CCN(C)CC2)ccc1Nc1ncc2c(n1)N(C1CCCC1)CC(F)(F)C(=O)N2C
CCCCCCCCCCCO
CCN(Cc1cccc(S(=O)(=O)O)c1)c1ccc(C(=C2C=CC(=[N+](CC)Cc3cccc(S(=O)(=O)O)c3)C=C2)c2ccccc2S(=O)(=O)[O-])cc1
CN1C(=O)N(c2ccccc2Br)Cc2cnc(Nc3ccc4c(c3)OCC(CO)O4)nc21 (stereo not given)
